A selection: hits, their analogues and other compounds. The true share with any hit is near 19%.
TDP1 cell CPT – growth inhibition of DT40 Tdp1-/-;hTDP1 cells with camptothecin (screen for TDP1 inhibitors); AID 686979; Potency, µM (highest dose often 46.2 µM), without a hit: top-dose activity change, negative = growth inhibition, hits mostly inhibitors; chicken DT40 Tdp1-/-;hTDP1 cells + 20 nM CPT, ATP luminescence, 48 h; hit rate 12% among 420,000; also: nearly all actives have a fitted effect of over 55% in size
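Chicken DT40 Tdp1-/- cells complemented with human TDP1, 400 cells/well, exposed to compounds plus 20 nM camptothecin for at least 48 h at 37 C; viability read as ATP content by CellTiter-Glo luminescence.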
KB-3-1 tox – KB-3-1 parental cell cytotoxicity; Potency, µM (doses to about 46.1 µM), actives largely listed as cytotoxic; KB-3-1 viability, CellTiter-Glo ATP luminescence, 72 h; hit rate 1.4% among 400,000; also: nearly all actives have a fitted effect of over 60% in size
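Luminescent ATP read-out (CellTiter-Glo) measures survival of drug-naive KB-3-1 cells after 72 h compound exposure at 37 °C. Titration series was screened from lowest to highest concentration, with DMSO vehicle plates as background controls.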
HT1080NT lethal – kills 2HG-producing HT-1080-NT fibrosarcoma cells; HT-1080-NT fibrosarcoma viability, CellTiter-Glo ATP luminescence, 48 h; hit rate 1.6% among 360,000; Potency, µM (series often up to 46.1 µM), inactives show at the top dose activity, negative = less viability, actives largely listed as cytotoxic;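 also: NT is the 2HG producing partner of a matched IDH1 knockdown line; 0% = DMSO-treated cells and -100% = media-only wells without cells; nearly all actives have a fitted effect of over 55% in size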
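Fibrosarcoma NT cells, 750 per well in 5% FBS RPMI, were exposed to compound for 48 hours. Viability: CellTiter-Glo luminescence.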
TDP1 cell noCPT – qHTS for Inhibitors of human tyrosyl-DNA phosphodiesterase 1 (TDP1): qHTS in cells in absence of CPT | DT40 Tdp1-/- hTDP1 cells, no CPT, ATP luminescence, 48 h | Potency, µM (titrated, usually from 46.2 µM), without a hit: top-dose activity change, negative = growth inhibition, actives largely listed as inhibitors | hit rate 15% among 420,000 | AID 686978, 2013; also: nearly all actives have a fitted effect of over 55% in size
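DT40 Tdp1-/-;hTDP1 cells, no CPT (DMSO vehicle only), 400 cells/well; compounds pin-transferred; ≥48 hr, 37 °C; CellTiter-Glo 30 min RT dark, luminescence read.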
KB-V1 MDR tox – KB-V1 MDR subline cytotoxicity; KB-V1 MDR cells viability, CellTiter-Glo, 72 h; Potency, µM (doses to about 46.1 µM), actives largely listed as cytotoxic; hit rate 3.4% among 400,000; also: nearly all actives have a fitted effect of over 60% in size
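Readout: CellTiter-Glo luminescence, 10 min after addition. Cells: KB-V1 MDR subline, 72 h at 37 degrees C with compound. Analysis: corrected, normalized data fitted to concentration-effect curves.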
HT1080 IDH1KD tx – toxicity to HT-1080 IDH1 knockdown cells (counter line). HT-1080 IDH1 knockdown viability, ATP luminescence, 48 h. Potency, µM (top dose mostly 46.1 µM), for inactives: top-dose activity, negative = toxicity, usual class: cytotoxic. hit rate 2% among 360,000;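 also: 0% = DMSO wells and -100% = cell-free medium wells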
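Cytotoxicity counter-line: IDH1KD HT-1080, 48 h, CellTiter-Glo. Curves classed by r2, magnitude and activity.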
* marks the source's active call; other numbers are inactive results; i = inactive; ? = inconclusive; / = not tested or not shown; [ ] = dose if it differs, or a comment. Calls follow the shape of the dose curve; as a rule, active = well fitted curve in the direction sought with a large enough effect; inconclusive = small, poorly fitted or top-dose-only effect, or another doubt; inactive = no such curve, though single readings can be large; an effect the other way counts as inactive or inconclusive. Unless noted, % is scaled to controls: 0 for no effect and ±100 for the full control effect; potency is read from the fitted curve at half-maximal effect.

SMILES	TDP1 cell CPT	KB-3-1 tox	HT1080NT lethal	TDP1 cell noCPT	KB-V1 MDR tox	HT1080 IDH1KD tx
O=C(c1cnc(N2CCCCC2)c2ccccc12)N1CCN(c2ccccc2F)CC1	16.4µM*	i	/	?	i	/
COc1ccc(OC)c(CCNc2nc3cc(OC)c(OC)cc3c3nc(-c4cccnc4)nn23)c1	-5.7%	/	/	-15.9%	/	/
CN(Cc1ccc(Cl)cc1)C(=O)c1cc(S(=O)(=O)N2CCOCC2)ccc1N1CCCC1	?	i	-0.1%	?	?	-0.3%
Cc1ccc(CNC(=O)Cn2ccn(-c3ccc(F)c(F)c3)c(=O)c2=O)cc1	-8.2%	/	/	5.8%	/	/
CC(C)c1ccc(NC(=O)Cn2nnc(C(=O)NCc3ccc(Cl)cc3)c2N)cc1	-2.8%	/	/	0.1%	/	/
Cc1cc(C)c2cc(C(=O)N3CCC(C(=O)c4ccc(F)cc4)CC3)[nH]c2c1	?	i	?	20.6µM*	i	?
O=C(c1cccc(S(=O)(=O)N2CCN(c3ccc(F)cc3)CC2)c1)N1CCCC(C(F)(F)F)C1 (configuration not stated)	3.26µM*	?	16.4µM*	4.11µM*	?	?
C=CCC[C@H](Cc1ccc(F)cc1)C(=O)OC[C@@H](NC(=O)[C@@H](CC=C)CC(=O)N[C@@H](CO)Cc1ccccc1)C(C)(C)C	20.6µM*	?	?	20.6µM*	i	?
CCn1c(C(=O)O)c(CC(=O)N(C)c2ccc(OC)cc2OC)c2ccccc21	-5.2%	i	-7.0%	-26.7%	?	0.0%
O=c1cc(-c2ccccc2)n2c(SCc3ccc(Br)cc3)nnc2[nH]1	-14.1%	/	/	-8.6%	/	/
Cc1cccc(NC(=O)C(=O)NCCc2csc(-c3ccc(C(F)(F)F)cc3)n2)c1C	-27.4%	/	/	-25.8%	/	/
Cc1ccc(-c2csc(-c3cc4c([nH]c3=O)CC(c3ccccc3)CC4=O)n2)cc1 (configuration not stated)	1.46µM*	0.82µM*	/	1.3µM*	?	/
COc1ccc(NC(=O)CNCc2cccs2)c(OC)c1	-3.1%	i	5.8%	-11.0%	i	5.3%
Cc1n(CC(=O)c2ccc(F)cc2)c2ccccc2[n+]1C	3.8%	?	-3.7%	-0.6%	i	-6.9%
CC/C=C1/N=C2C(=O)N(C)C(=O)N=C2N(C)N1	0.0891µM*	18.4µM*	/	?	i	/
COc1cc(/C=C/C(=O)c2ccc([N+](=O)[O-])o2)ccc1O	0.92µM*	i	18.4µM*	0.517µM*	i	?
CCCn1c2ccccc2c2cnn(CC(=O)NCCCN(Cc3ccccc3)C(C)C)c(=O)c21	?	i	/	20.6µM*	i	/
Cc1ccc(Cl)cc1N1CCN(C(=O)Cc2c(C(=O)O)c(C)cn2C)CC1	?	i	/	-12.7%	?	/
COc1ccc(C)cc1N(CC(=O)NCCSCc1cccc(Cl)c1)S(C)(=O)=O	16.4µM*	i	-26.2%	?	?	-23.4%
COc1ccc(NC(=O)CN(c2ccccc2OC)S(=O)(=O)c2cccs2)cc1Cl	?	/	-23.2%	14.6µM*	/	?
COc1ccccc1C(CNC(=O)c1ccc(OCc2c(C)noc2C)cc1)N1CCCC1 (configuration not stated)	?	?	-7.8%	-16.0%	?	-2.1%
Nc1cc(=O)[nH]c(SCC(=O)Nc2cc(S(=O)(=O)N3CCCCCC3)ccc2Cl)n1	4.1%	i	-27.2%	?	i	-2.7%
CCC(C)(C)c1ccc(OCC(=O)Nc2ccncc2)cc1	?	i	-4.0%	-13.5%	i	0.8%
COc1ccc(-c2c(-c3ccccc3OC)sc3ccccc23)cc1C=O	?	i	?	18.4µM*	i	?
O=C(NC(=S)Nc1ccccc1N1CCN(C(=O)c2ccccc2)CC1)c1cccs1	?	i	2.2%	?	i	0.3%
SMILES	TDP1 cell CPT	KB-3-1 tox	HT1080NT lethal	TDP1 cell noCPT	KB-V1 MDR tox	HT1080 IDH1KD tx
CC(C)Cc1nc2cc(NS(=O)(=O)N(C)C)cc(C(=O)N3CCOc4ccccc4C3)c2n1C	-1.8%[9.04 µM]	/	/	-15.2%	/	/
COc1cc(C2C(C#N)=C(N)Oc3n[nH]c(C)c32)ccc1OC(=O)c1ccccc1 (configuration not stated)	-16.8%	i	-3.9%	-14.8%	?	-20.4%
S=c1[nH]ncn1/N=C/c1ccccc1	?	i	-0.5%	23.1µM*	i	-0.5%[9.24 µM]
CCCc1nc(SCC(=O)N2CCC(Cc3ccccc3)CC2)c2c(=O)n(C)c(=O)n(C)c2n1	20.6µM*	i	5.9%	16.4µM*	i	15.2%
COC(=O)CC1Oc2ccccc2N(Cc2ccc(C)cc2)C1=O (configuration not stated)	16.4µM*	i	-3.5%	25.9µM*	i	3.2%
NC(=O)C(c1ccc(Cl)cc1)c1ccc(Sc2ccc(Cl)cc2)nn1 (configuration not stated)	?	i	?	16.4µM*	i	-25.0%
Cc1ccc(S(=O)(=O)NCCC(=O)NCC(c2cccs2)N2CCOCC2)cc1 (configuration not stated)	?	i	-1.7%	-5.6%	i	-2.4%
COC(=O)CCC(=O)Nc1ccc(Cl)c(Cl)c1	-1.8%	i	9.2%	-14.9%	i	0.4%

Bioassay records: PubChem BioAssay, National Center for Advancing Translational Sciences (NCATS)
